Source: the supplement of paper PMC4466140

B1: unnamed (peptide)
chain: SLSRRRFSLPSMPNV

The binders below were run against CaNbp2 (assay: SPOT peptide array binding signal intensity (averaged, normalized) (arbitrary units (background-subtracted, floor 0; scale differs between SH3 domains)); higher = stronger binding of the SH3 domain to the peptide).
Outline: (§1)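 The binding signal is the normalized, background-subtracted spot intensity averaged over replicates; its arbitrary units differ between domains. It was obtained by incubating 10 μg/ml GST-fused SH3 domains from four yeast species overnight at 4°C in TBS-based blocking buffer on cellulose membranes with synthetic 15-mer peptides, cysteines replaced by serines, then detecting with anti-GST antibody, HRP anti-mouse secondary and luminol.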

Binder	SPOT peptide array binding signal intensity
B1	282

Each binder was assayed against CaRvs167 in the same assay as above.
Outline: as §1

Binder	SPOT peptide array binding signal intensity
B1	27

What follows are binders tested against CaRvs167-3 in the same assay as above.
Outline: as §1

Binder	SPOT peptide array binding signal intensity
B1	152

Each binder was assayed against CaSho1 in the same assay as above.
Outline: as §1

Binder	SPOT peptide array binding signal intensity
B1	477

What follows are binders tested against CaSla1-D1-D2 in the same assay as above.
Outline: as §1

Binder	SPOT peptide array binding signal intensity
B1	471

The binders below were run against CaSla1-D3 in the same assay as above.
Outline: as §1

Binder	SPOT peptide array binding signal intensity
B1	133

What follows are binders tested against ScAbp1 in the same assay as above.
Outline: as §1

Binder	SPOT peptide array binding signal intensity
B1	94

The binders below were run against ScBbc1 in the same assay as above.
Outline: as §1

Binder	SPOT peptide array binding signal intensity
B1	26.5

Each binder was assayed against ScBem1-D1 in the same assay as above.
Outline: as §1

Binder	SPOT peptide array binding signal intensity
B1	28

Each binder was assayed against ScBzz1-D1 in the same assay as above.
Outline: as §1

Binder	SPOT peptide array binding signal intensity
B1	54

The binders below were run against ScBzz1-D2 in the same assay as above.
Outline: as §1

Binder	SPOT peptide array binding signal intensity
B1	29.5

Each binder was assayed against ScCyk3 in the same assay as above.
Outline: as §1

Binder	SPOT peptide array binding signal intensity
B1	192

The binders below were run against ScFus1 in the same assay as above.
Outline: as §1

Binder	SPOT peptide array binding signal intensity
B1	256

What follows are binders tested against ScHof1 in the same assay as above.
Outline: as §1

Binder	SPOT peptide array binding signal intensity
B1	3

These binders were tested against ScHse1 in the same assay as above.
Outline: as §1

Binder	SPOT peptide array binding signal intensity
B1	1590

The binders below were run against ScLsb1 in the same assay as above.
Outline: as §1

Binder	SPOT peptide array binding signal intensity
B1	348

The binders below were run against ScLsb2 in the same assay as above.
Outline: as §1

Binder	SPOT peptide array binding signal intensity
B1	42

What follows are binders tested against ScLsb3 in the same assay as above.
Outline: as §1

Binder	SPOT peptide array binding signal intensity
B1	181

The binders below were run against ScLsb4 in the same assay as above.
Outline: as §1

Binder	SPOT peptide array binding signal intensity
B1	9.5

Each binder was assayed against ScMyo3 in the same assay as above.
Outline: as §1

Binder	SPOT peptide array binding signal intensity
B1	9.5

Each binder was assayed against ScMyo5 in the same assay as above.
Outline: as §1

Binder	SPOT peptide array binding signal intensity
B1	9.25

The binders below were run against ScNbp2 in the same assay as above.
Outline: as §1

Binder	SPOT peptide array binding signal intensity
B1	350

These binders were tested against ScPex13 in the same assay as above.
Outline: as §1

Binder	SPOT peptide array binding signal intensity
B1	38

The binders below were run against ScRvs167 in the same assay as above.
Outline: as §1

Binder	SPOT peptide array binding signal intensity
B1	37.3

What follows are binders tested against ScSho1 in the same assay as above.
Outline: as §1

Binder	SPOT peptide array binding signal intensity
B1	743

Each binder was assayed against ScSla1-D1-D2 in the same assay as above.
Outline: as §1

Binder	SPOT peptide array binding signal intensity
B1	636

These binders were tested against ScSla1-D3 in the same assay as above.
Outline: as §1

Binder	SPOT peptide array binding signal intensity
B1	97.8

The binders below were run against SpAbp1-D1 in the same assay as above.
Outline: as §1

Binder	SPOT peptide array binding signal intensity
B1	416

Each binder was assayed against SpBbc1 in the same assay as above.
Outline: as §1

Binder	SPOT peptide array binding signal intensity
B1	8

The binders below were run against SpBzz1-D1 in the same assay as above.
Outline: as §1

Binder	SPOT peptide array binding signal intensity
B1	311

Each binder was assayed against SpBzz1-D2 in the same assay as above.
Outline: as §1

Binder	SPOT peptide array binding signal intensity
B1	1.75

These binders were tested against SpCyk3 in the same assay as above.
Outline: as §1

Binder	SPOT peptide array binding signal intensity
B1	18

The binders below were run against SpHof1 in the same assay as above.
Outline: as §1

Binder	SPOT peptide array binding signal intensity
B1	248

What follows are binders tested against SpHof1-2 in the same assay as above.
Outline: as §1

Binder	SPOT peptide array binding signal intensity
B1	58.5

What follows are binders tested against SpHof1-3 in the same assay as above.
Outline: as §1

Binder	SPOT peptide array binding signal intensity
B1	440

Each binder was assayed against SpHse1 in the same assay as above.
Outline: as §1

Binder	SPOT peptide array binding signal intensity
B1	662

The binders below were run against SpLsb1 in the same assay as above.
Outline: as §1

Binder	SPOT peptide array binding signal intensity
B1	270

The binders below were run against SpLsb4 in the same assay as above.
Outline: as §1

Binder	SPOT peptide array binding signal intensity
B1	106

These binders were tested against SpMyo1 in the same assay as above.
Outline: as §1

Binder	SPOT peptide array binding signal intensity
B1	15.5

What follows are binders tested against SpNbp2 in the same assay as above.
Outline: as §1

Binder	SPOT peptide array binding signal intensity
B1	235

Each binder was assayed against SpPex13 in the same assay as above.
Outline: as §1

Binder	SPOT peptide array binding signal intensity
B1	49

What follows are binders tested against SpRvs167 in the same assay as above.
Outline: as §1

Binder	SPOT peptide array binding signal intensity
B1	14

Each binder was assayed against SpSla1-D1-D2 in the same assay as above.
Outline: as §1

Binder	SPOT peptide array binding signal intensity
B1	5

Each binder was assayed against SpSla1-D3 in the same assay as above.
Outline: as §1

Binder	SPOT peptide array binding signal intensity
B1	19
